Bioassay records as filed in PubChem BioAssay.
Rows were chosen to be rich in hits. Some 3.8% of all compounds tested hit in one or more screens of this group.
HSF1 activator: increases HSF-1 driven luciferase reporter signal. activation, % at 9 µM. 300,000 tested, 1.7% active. AID 504408. NIH3T3-HGL HSF-1 luciferase reporter, MG132, 8 h; 100% = twice DMSO control signal;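 active means mean replicate activation of at least 50% with a set share of replicates each reaching 50%; inconclusive means only one of those two conditions met; inactive means mean below 50% and too few replicates reaching it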;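 further: 0% = median of the neutral control wells and 100% = twice that signal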
HSF1 inhib: HSF1 inhibition; NIH3T3-HGL HSE-luciferase, MG132-induced, luminescence 8 h; stronger effect = lower value; activity change, negative = inhibition, % at 7.5 µM (by protocol); 300,000 tested, 0.77% active; AID 2098;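 active means more than half of replicate wells show activity change below -50%, luminescence cut by over half; inconclusive means some wells, but at most half, below -50%; inactive means no replicate well below -50%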;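 further: luciferase reports HSF-1 transcriptional activity via heat shock element; 0% = median of DMSO wells and -100% = zero luminescence signal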
MITF act: increases MITF-driven TRPM1 promoter luciferase signal; activation, % at 12.5 µM; SK-MEL-5 TRPM1-promoter luciferase, 24 h; % of positive control, neutral wells = 0; AID 588334; 300,000 tested, 0.75% active;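 active means mean activation of at least 80% with every replicate also reaching 80%; inconclusive means mean reaches 80% but some replicate falls short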;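 further: 0% = neutral control wells and 100% = parthenolide positive control wells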
esBAF inh: blocks esBAF chromatin remodeling in mouse ES cells. Bmi1-luciferase knock-in reporter, 24 h; 100% = twice the neutral-well signal. reporter increase, % at 12.5 µM. 350,000 tested, 2% active. AID 602393; in the data active means activation above about 40%; inconclusive means no clear call, values can overlap the other calls;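 further: 0% = median of the plate's neutral control wells and 100% = double that signal; a rise in the Bmi1 reporter signal indicates esBAF inhibition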
Wnt bcat act: Wnt/beta-catenin pathway activation; Wnt/beta-catenin reporter cell assay, activator, plate reader; activation, % at 9.35 µM; 300,000 tested, 1.2% active; in the data active means activation above about 30%, passing the limit was not always enough; inconclusive means no clear call, values can overlap the other calls;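 further: 0% = neutral control wells and 100% = positive control wells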
* hit, by the source's call; ? = inconclusive; . = no result shown.

SMILES	HSF1 activator	HSF1 inhib	MITF act	esBAF inh	Wnt bcat act
Cc1ccn2c(=O)nc(SCC(=O)NCc3ccccc3)nc2c1	-38	?	-6	2	0
Cc1cccc(S(=O)(=O)N[C@H]2CC[C@H](CCNS(=O)(=O)c3ccccc3F)O[C@H]2CO)c1	.	.	.	1	.
COc1ccc2nc(COC(=O)c3cccs3)c(C(C)=O)[n+]([O-])c2c1	-63	-54*	-4	.	0
CCc1ccc(NC(=O)Nc2cccc(OC)c2)cc1	9	19	51	62*	-4
COc1ccc(S(=O)(=O)Nc2ccc3c(c2)C(=O)N([C@@H](C)CO)C[C@@H](C)[C@@H](CN(C)C(=O)Nc2ccccc2)O3)cc1	.	.	.	3	.
Cc1ccc(CN2CN(S(=O)(=O)c3cccs3)c3nc4ccccc4nc32)cc1	32	23	66	70*	.
C=CCn1c(C)nc2c(sc3nc4c(cc32)COC(C)(C)C4)c1=O	53*	31	66	.	46*
CCC(=O)Nc1ccc2c(c1)C(=O)N(C)[C@@H]1CC[C@@H](CC(=O)NCc3ccc(OC)cc3)O[C@@H]1CO2	.	.	.	-4	.
Cc1nc2ccc(N)cc2c(=O)n1Cc1ccc(Cl)cc1	4	5	15	27	.
Fc1ccc2cc(-c3ccccc3)ncc2c1	.	.	92*	61*	33*
COc1ccc(NC(=O)N(C)C[C@@H]2Oc3c(NS(=O)(=O)c4ccc(Cl)cc4)cccc3C(=O)N([C@H](C)CO)C[C@@H]2C)cc1	.	.	.	-6	.
Cc1cccc2cc3c(N)c(C#N)sc3nc12	-63	-54*	.	-62	-4
CCc1ccc(OC(=O)Nc2ccccc2)cc1	26	24	92*	-5	23
C[C@H](CO)N1C[C@H](C)[C@@H](CN(C)Cc2ccncc2)Oc2ccc(NC(=O)Cn3cnnn3)cc2CC1=O	.	.	.	-6	.
COC(=O)c1sc(N)c(C(=O)OC)c1Cn1ncc(Cl)c(Cl)c1=O	61*	20	-10	-5	-1
O=C(C[C@@H]1C[C@@H]2c3cc(NS(=O)(=O)c4ccc(F)cc4)ccc3O[C@@H]2[C@H](CO)O1)NC1CCCCC1	.	.	.	2	.
O=C(C[C@@H]1CC[C@H](NC(=O)NC2CCCCC2)[C@@H](CO)O1)NCc1ccccc1	.	.	.	-1	.
Cc1sc(NC(=O)C2CCCCC2)c(C#N)c1-c1ccccc1	?	32	79	93*	42*
Cc1noc(C)c1S(=O)(=O)Nc1ccc2c(c1)C(=O)N([C@H](C)CO)C[C@@H](C)[C@@H](CN(C)C(=O)NC1CCCCC1)OCCCC[C@H](C)O2	.	.	.	7	.
Cc1ccc(-c2noc(-c3cc4ccccc4oc3=O)n2)cc1	-4	7	55	21	.
CCCC(=O)Nc1cccc(NC(=O)c2ccc3c(c2)OCCO3)c1	-11	5	42	43*	7
O=C(Nc1ccc(-c2nc3cccnc3s2)cc1)c1ccc(Br)o1	-4	5	.	32	39*
COc1ccc(S(=O)(=O)Nc2ccc3c(c2)C(=O)N([C@@H](C)CO)C[C@@H](C)[C@H](CN(C)Cc2ccc(Oc4ccccc4)cc2)O3)cc1	.	.	.	0	.
COc1ccc(/C=C2\SC(=O)N(CCNC(=O)CCS(=O)(=O)c3ccc(C)cc3)C2=O)cc1	30	11	55	.	33*
Cc1noc(C)c1C(=O)Nc1sc(C)c(-c2ccccc2)c1C#N	1	-5	-12	-9	.
SMILES	HSF1 activator	HSF1 inhib	MITF act	esBAF inh	Wnt bcat act
Cc1ccc(C(=O)Nc2cccc(-c3ccc(N4CCOCC4)nn3)c2)cc1	38	16	75	52*	36*
O=C(N/N=C/c1ccc([N+](=O)[O-])cc1)c1cccs1	31	-1	.	.	38*
C[C@H](NC(=O)C[C@H]1CC[C@H](NC(=O)C2CCOCC2)[C@H](CO)O1)c1ccccc1	.	.	.	4	.
COc1ccccc1OCCn1c(=O)sc2ccccc21	10	2	.	0	10
O=C(Cc1ccccc1F)Nc1nc(-c2ccc(F)c(F)c2)cs1	-7	5	83*	65*	9
C[C@@H](NC(=O)C[C@H]1CC[C@@H]2[C@H](COC[C@@H](O)CN2C(=O)Nc2cccc(F)c2)O1)c1ccccc1	.	.	.	16	.
CC(C)c1nnc(NC(=O)C2CCN(c3nc4ccccc4s3)CC2)s1	19	1	-4	8	.
CC(=O)N1[C@@H]2c3ccc(C4=CCCCC4)c(=O)n3C[C@@H]2[C@@H](CO)[C@@H]1C(=O)Nc1ccccc1	.	.	.	0	.
CCOc1cc(/C=C2\SC(=Nc3ccccc3)N(c3ccccc3)C2=O)ccc1OCC(=O)O	26	6	14	.	-2
COc1ccc(CCN(C)Cc2c(O)ccc3cc(Br)ccc23)cc1OC	204*	164	0	2	0
CCOC(=O)C1=C(C)NC(=O)NC1/C=C/c1ccccc1OC (stereo not given)	23	13	1	.	-3
CCN(CC)C(=O)Oc1ccc(Br)cc1C(=O)Nc1ccc(F)cc1F	72*	38	.	.	-3
COCc1cc(C)nc(OCC(=O)N/N=C/c2ccc(-c3cc([N+](=O)[O-])ccc3C)o2)c1C#N	12	3	9	.	0
COc1ccc(/C=C/C(=O)c2ccc(OC)cc2OC)cc1	12	2	24	-5	0
O=C1CCC(=O)N1c1ccc(-c2nc3ccccc3s2)cc1	-72	-72*	-15	-71	1
CCOC(=O)N1C(=O)[C@@](CC)(c2ccccc2)N1C(=O)OCC	-65	-55*	-73	4	-1
C[C@H]1CN([C@@H](C)CO)C(=O)c2cc(NS(=O)(=O)c3ccccc3)ccc2O[C@H]1CN(C)CC1CC1	.	.	.	3	.
CCCCN(C)C(=O)c1cc2cc3ccc(OC)cc3nc2o1	18	4	41	?	1
Cn1cccc1C(=O)OCC(=O)c1c[nH]c2ccccc12	.	.	112*	.	-2
COc1cccc(/C=C/C(=C2\C(=O)N(c3ccccc3)N=C2C)c2ccc(Br)cc2)c1OC	.	.	.	-8	33*
COC(=O)c1ccccc1NC(=O)c1sc(Cl)nc1C	16	8	8	-8	6
C[C@H](CO)N1C[C@H](C)[C@@H](CN(C)Cc2ccc(C(=O)O)cc2)OCCCC[C@H](C)Oc2ccc(NC(=O)NC3CCCCC3)cc2C1=O	.	.	.	-2	.
O=C(/C=C/c1ccc2c(c1)OCO2)Nc1ccc(Cl)cn1	85*	36	70	.	19
CCOc1cccc(/C=N/NS(=O)(=O)c2ccc(C)c([N+](=O)[O-])c2)c1O	6	3	3	.	-1
COc1ccc(OC)c(N(CC(=O)Nc2ccccc2)S(C)(=O)=O)c1	-72	-65*	-15	0	-4
Cc1ccc(Cn2ncc3c(N4CCN(C)CC4)ncnc32)cc1	-81	-75*	5	.	2
COc1ccccc1CNC(=O)C[C@@H]1C[C@@H]2c3cc(NC(=O)Nc4ccc(C(F)(F)F)cc4)ccc3O[C@@H]2[C@H](CO)O1	.	.	.	-3	.
C[C@H](NC(=O)C[C@@H]1C[C@H]2c3cc(NC(=O)C4CCC4)ccc3O[C@H]2[C@@H](CO)O1)c1ccccc1	.	.	.	-2	.
